Laboratory results: ChEMBL document CHEMBL1961873, “Compounds: GSK PKIS; Assays: Nanosyn kinase panel” (2012)

Key:
[1] = target: Tyrosine-protein kinase Fyn (Homo sapiens) (UniProt P06241); settings: at 1 µM
[2] = target: Tyrosine-protein kinase HCK (Homo sapiens) (UniProt P08631); settings: at 0.1 µM
[3] = target: Tyrosine-protein kinase HCK (Homo sapiens) (UniProt P08631); settings: at 1 µM
[4] = target: Insulin-like growth factor 1 receptor (Homo sapiens) (UniProt P08069); settings: at 0.1 µM
Insulin-like growth factor 1 receptor (Homo sapiens), sequence (P08069 31-736 limits assumed): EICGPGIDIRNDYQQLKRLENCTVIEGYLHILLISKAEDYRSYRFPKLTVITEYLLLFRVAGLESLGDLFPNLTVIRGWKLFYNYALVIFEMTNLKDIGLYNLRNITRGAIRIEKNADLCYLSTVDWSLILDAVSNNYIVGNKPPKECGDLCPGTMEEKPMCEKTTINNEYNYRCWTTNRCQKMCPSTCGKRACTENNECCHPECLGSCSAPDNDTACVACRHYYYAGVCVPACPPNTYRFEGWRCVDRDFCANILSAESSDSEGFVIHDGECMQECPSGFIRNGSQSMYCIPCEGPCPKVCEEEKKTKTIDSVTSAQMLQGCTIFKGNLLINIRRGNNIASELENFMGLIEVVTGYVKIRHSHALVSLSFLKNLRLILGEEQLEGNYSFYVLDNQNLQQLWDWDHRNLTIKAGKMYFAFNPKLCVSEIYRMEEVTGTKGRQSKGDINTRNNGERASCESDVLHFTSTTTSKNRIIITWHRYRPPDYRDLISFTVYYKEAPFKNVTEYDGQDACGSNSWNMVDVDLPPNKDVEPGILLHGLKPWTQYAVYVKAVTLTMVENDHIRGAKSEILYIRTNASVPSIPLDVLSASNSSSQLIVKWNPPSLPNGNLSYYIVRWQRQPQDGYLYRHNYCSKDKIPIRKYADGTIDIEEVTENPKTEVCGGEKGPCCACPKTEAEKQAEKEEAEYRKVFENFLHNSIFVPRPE
Insulin-like growth factor 1 receptor (Homo sapiens), sequence (P08069 741-1367 limits assumed): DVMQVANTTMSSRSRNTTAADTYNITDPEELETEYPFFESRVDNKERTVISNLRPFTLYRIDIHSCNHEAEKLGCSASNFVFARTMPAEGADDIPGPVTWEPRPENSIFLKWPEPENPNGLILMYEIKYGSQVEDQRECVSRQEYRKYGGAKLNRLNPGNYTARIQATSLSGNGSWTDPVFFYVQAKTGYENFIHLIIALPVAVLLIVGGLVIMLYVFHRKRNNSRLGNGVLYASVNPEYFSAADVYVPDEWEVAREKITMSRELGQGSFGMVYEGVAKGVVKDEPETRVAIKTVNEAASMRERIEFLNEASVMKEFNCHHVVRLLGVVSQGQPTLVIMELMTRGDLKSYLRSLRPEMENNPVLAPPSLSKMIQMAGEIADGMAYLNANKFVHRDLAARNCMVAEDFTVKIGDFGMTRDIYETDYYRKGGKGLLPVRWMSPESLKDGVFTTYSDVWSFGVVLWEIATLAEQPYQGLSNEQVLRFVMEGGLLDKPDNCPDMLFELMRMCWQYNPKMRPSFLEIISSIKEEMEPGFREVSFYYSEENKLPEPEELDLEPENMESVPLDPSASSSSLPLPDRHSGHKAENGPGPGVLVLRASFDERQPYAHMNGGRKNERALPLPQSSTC

[5] = target: Insulin-like growth factor 1 receptor (Homo sapiens) (UniProt P08069); settings: at 1 µM
[6] = target: Insulin receptor (Homo sapiens) (UniProt P06213); settings: at 0.1 µM
[7] = target: Insulin receptor (Homo sapiens) (UniProt P06213); settings: at 1 µM
[8] = target: Insulin receptor-related protein (Homo sapiens) (UniProt P14616); settings: at 0.1 µM
Insulin receptor-related protein (Homo sapiens), sequence (P14616 27-742 limits assumed): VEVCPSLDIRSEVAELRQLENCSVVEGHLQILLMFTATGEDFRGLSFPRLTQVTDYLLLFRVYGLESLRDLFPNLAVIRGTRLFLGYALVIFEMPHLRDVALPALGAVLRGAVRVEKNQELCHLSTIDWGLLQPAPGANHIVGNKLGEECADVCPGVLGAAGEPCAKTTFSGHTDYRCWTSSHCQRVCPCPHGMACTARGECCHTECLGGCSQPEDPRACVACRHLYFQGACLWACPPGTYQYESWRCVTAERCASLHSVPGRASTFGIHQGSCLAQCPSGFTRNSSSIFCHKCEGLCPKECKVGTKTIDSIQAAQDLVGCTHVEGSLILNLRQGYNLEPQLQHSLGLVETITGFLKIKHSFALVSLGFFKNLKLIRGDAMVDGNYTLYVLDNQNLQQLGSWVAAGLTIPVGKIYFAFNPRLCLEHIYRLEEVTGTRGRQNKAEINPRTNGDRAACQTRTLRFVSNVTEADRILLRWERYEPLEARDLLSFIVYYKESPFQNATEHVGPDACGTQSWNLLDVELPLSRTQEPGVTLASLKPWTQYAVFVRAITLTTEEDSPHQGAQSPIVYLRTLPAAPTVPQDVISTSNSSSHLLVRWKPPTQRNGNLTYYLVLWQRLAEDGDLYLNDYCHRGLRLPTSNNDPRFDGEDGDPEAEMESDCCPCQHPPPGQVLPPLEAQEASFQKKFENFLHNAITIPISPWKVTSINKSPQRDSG
Insulin receptor-related protein (Homo sapiens), sequence (P14616 747-1297 limits assumed): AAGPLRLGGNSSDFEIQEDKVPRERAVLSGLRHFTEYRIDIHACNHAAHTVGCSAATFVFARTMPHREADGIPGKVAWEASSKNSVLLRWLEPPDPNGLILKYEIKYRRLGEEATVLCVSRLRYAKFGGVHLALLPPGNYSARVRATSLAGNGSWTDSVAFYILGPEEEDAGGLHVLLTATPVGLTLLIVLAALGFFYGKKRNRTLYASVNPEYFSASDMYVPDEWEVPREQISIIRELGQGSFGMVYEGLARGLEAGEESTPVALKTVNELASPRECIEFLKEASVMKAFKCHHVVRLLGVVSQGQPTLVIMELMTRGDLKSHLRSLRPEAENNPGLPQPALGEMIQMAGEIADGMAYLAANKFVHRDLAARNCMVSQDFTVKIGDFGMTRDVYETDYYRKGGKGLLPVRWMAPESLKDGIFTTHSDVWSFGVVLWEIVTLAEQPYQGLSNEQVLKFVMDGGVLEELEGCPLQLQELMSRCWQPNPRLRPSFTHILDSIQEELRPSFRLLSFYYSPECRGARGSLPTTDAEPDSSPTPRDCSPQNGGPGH

[9] = target: Insulin receptor-related protein (Homo sapiens) (UniProt P14616); settings: at 1 µM
[10] = target: T1, Tyrosine-protein kinase ITK/TSK (Homo sapiens) (UniProt Q08881); settings: at 0.1 µM
T1 sequence (whole entry): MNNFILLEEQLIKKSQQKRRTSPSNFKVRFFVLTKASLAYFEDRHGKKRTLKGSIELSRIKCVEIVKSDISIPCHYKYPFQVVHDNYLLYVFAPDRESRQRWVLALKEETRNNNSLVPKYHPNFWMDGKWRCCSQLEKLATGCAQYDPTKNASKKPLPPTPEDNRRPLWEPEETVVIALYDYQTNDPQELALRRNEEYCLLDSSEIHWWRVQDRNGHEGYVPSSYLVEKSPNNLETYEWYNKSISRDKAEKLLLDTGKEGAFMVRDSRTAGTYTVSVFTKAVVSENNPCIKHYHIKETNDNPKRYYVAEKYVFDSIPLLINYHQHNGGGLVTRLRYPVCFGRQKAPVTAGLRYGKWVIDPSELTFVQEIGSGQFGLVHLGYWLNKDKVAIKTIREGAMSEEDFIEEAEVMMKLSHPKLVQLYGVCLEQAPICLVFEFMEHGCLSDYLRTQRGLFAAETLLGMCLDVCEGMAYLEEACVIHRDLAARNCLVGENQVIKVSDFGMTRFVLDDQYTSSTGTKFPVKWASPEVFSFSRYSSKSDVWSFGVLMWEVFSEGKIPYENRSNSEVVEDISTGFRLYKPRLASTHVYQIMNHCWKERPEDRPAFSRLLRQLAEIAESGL

[11] = target: T1, Tyrosine-protein kinase ITK/TSK (Homo sapiens); settings: at 1 µM
[12] = target: Tyrosine-protein kinase JAK1 (Homo sapiens) (UniProt P23458); settings: at 0.1 µM
[13] = target: Tyrosine-protein kinase JAK1 (Homo sapiens) (UniProt P23458); settings: at 1 µM
[14] = target: Tyrosine-protein kinase JAK2 (Homo sapiens) (UniProt O60674); settings: at 0.1 µM
[15] = target: Tyrosine-protein kinase JAK2 (Homo sapiens) (UniProt O60674); settings: at 1 µM
[16] = target: T2, Tyrosine-protein kinase JAK3 (Homo sapiens) (UniProt P52333); settings: at 0.1 µM
T2 sequence (whole entry): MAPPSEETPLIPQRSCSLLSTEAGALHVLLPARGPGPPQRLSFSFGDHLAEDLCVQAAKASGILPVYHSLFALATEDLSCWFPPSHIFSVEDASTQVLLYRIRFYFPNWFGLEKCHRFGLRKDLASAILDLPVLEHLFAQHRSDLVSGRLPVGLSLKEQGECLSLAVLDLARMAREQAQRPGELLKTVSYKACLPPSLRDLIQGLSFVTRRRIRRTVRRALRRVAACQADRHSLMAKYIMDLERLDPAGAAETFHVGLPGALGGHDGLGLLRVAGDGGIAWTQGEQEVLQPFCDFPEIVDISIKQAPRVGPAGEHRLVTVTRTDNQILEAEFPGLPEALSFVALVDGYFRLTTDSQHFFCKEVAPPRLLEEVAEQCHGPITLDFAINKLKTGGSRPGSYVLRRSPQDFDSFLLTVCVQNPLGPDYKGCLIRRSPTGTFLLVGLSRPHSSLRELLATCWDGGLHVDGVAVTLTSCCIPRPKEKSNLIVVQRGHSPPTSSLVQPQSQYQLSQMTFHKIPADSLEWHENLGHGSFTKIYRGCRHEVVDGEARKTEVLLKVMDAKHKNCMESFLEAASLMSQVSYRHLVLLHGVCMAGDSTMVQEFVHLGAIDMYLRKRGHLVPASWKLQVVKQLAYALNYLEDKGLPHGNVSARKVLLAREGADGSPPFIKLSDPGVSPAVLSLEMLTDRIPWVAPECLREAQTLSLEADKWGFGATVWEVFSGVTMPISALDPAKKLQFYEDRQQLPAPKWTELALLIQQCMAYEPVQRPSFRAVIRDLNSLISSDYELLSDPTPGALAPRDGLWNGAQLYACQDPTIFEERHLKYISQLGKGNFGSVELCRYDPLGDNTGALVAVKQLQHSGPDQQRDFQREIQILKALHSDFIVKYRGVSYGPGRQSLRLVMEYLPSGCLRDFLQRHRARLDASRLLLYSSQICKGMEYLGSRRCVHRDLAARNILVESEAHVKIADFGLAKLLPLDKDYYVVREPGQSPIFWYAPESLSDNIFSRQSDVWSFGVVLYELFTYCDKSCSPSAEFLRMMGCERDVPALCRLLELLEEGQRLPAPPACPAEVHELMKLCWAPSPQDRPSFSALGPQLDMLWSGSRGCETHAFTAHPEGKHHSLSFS

[17] = target: T2, Tyrosine-protein kinase JAK3 (Homo sapiens); settings: at 1 µM
[18] = target: Vascular endothelial growth factor receptor 2 (Homo sapiens) (UniProt P35968); settings: at 0.1 µM
[19] = target: Vascular endothelial growth factor receptor 2 (Homo sapiens) (UniProt P35968); settings: at 1 µM
[20] = target: Mast/stem cell growth factor receptor Kit (Homo sapiens) (UniProt P10721); settings: at 0.1 µM;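 further: values are mean inhibition of KIT, from the GSK PKIS dataset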
Mast/stem cell growth factor receptor Kit (Homo sapiens), sequence (P10721 whole entry): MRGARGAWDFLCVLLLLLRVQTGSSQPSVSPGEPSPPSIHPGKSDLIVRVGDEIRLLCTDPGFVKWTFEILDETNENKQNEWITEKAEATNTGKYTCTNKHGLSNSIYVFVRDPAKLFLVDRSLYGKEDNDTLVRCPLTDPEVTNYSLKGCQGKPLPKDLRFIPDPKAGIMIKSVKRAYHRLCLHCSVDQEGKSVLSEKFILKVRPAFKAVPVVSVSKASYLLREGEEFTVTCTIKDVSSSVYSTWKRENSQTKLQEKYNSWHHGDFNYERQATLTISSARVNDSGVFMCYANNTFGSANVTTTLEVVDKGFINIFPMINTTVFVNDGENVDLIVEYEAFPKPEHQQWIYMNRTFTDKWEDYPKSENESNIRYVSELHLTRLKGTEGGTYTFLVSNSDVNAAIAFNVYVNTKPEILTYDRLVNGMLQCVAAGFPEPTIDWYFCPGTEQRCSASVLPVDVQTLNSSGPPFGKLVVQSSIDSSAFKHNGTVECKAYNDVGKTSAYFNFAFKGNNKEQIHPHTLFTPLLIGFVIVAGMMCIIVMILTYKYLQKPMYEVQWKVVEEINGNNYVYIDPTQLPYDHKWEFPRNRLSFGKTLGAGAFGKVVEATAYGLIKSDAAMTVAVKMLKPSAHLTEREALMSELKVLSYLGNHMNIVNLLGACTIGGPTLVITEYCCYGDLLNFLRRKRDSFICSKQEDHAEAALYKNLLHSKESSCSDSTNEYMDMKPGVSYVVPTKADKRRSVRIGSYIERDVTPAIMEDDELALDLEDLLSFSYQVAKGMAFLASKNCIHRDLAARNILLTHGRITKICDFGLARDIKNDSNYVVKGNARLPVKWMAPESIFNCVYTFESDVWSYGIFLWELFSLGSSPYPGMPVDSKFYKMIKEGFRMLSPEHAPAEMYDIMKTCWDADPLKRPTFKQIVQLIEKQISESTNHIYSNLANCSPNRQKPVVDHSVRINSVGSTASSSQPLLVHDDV

Tyrosine-protein kinase Fyn (Homo sapiens), sequence (P06241 2-537 limits assumed): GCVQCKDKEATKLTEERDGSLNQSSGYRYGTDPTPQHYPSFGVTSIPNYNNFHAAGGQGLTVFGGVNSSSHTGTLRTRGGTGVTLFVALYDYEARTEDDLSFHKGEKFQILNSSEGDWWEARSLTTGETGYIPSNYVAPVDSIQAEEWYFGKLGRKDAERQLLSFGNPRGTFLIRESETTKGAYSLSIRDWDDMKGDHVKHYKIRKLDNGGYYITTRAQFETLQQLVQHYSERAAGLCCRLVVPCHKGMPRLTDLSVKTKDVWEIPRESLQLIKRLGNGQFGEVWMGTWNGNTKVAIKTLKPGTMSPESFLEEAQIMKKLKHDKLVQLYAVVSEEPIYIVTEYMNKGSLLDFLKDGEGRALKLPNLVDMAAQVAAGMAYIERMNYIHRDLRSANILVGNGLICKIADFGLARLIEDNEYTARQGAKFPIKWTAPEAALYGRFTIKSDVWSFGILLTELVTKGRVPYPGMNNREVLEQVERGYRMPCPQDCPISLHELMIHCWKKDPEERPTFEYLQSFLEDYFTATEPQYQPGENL
Tyrosine-protein kinase HCK (Homo sapiens), sequence (P08631 2-526 limits assumed): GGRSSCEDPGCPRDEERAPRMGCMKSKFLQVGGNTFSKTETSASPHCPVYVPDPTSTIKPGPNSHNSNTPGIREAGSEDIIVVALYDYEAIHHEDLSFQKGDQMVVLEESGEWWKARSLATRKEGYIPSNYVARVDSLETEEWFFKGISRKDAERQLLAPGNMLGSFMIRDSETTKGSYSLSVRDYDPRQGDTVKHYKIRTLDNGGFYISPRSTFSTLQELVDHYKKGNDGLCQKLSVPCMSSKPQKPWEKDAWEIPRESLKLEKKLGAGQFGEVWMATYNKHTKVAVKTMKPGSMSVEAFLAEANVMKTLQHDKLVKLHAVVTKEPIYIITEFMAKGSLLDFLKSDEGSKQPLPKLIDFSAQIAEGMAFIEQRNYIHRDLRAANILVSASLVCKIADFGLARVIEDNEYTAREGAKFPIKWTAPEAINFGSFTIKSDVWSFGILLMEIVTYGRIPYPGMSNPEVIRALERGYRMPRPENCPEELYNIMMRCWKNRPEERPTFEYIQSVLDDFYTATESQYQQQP

SMILES	inhibition [1] [%]	inhibition [2] [%]	inhibition [3] [%]	inhibition [4] [%]	inhibition [5] [%]	inhibition [6] [%]	inhibition [7] [%]	inhibition [8] [%]	inhibition [9] [%]	inhibition [10] [%]	inhibition [11] [%]	inhibition [12] [%]	inhibition [13] [%]	inhibition [14] [%]	inhibition [15] [%]	inhibition [16] [%]	inhibition [17] [%]	inhibition [18] [%]	inhibition [19] [%]	inhibition [20] [%]
COC(=O)c1cncc(/C=C/c2c(C)cc(O)cc2C)c1	20	8.77	37.5	2.87	2.99	3.1	0.15	5.13	2.83	0.96	1.55	2.46	4.21	0.81	2.05	-1.76	0.99	2.37	4.91	32.9
OCc1ccc(-c2nc(-c3ccccn3)c(-c3ccc4c(c3)OCO4)[nH]2)cc1	5.01	9.2	9.7	1.56	4.7	3.33	2.79	4.43	1.6	1.59	2.5	3.55	3.24	2.17	3.4	-1.9	0.74	7.67	6.53	13.1
Cc1ccc2c(c1)/C(=N/Nc1ccc(S(N)(=O)=O)cc1)C(=O)N2	0.85	1.4	6.19	-1.37	-2.24	-0.03	1.98	-1.32	-0.18	0.66	1.38	-1.86	-1.74	-1.17	-0.24	0.33	4.38	2.62	22.6	27.8
CC(C)c1ccc2c(c1)NC(=O)/C2=N/Nc1ccc(S(N)(=O)=O)cc1	7.54	0.57	11	-0.14	1.33	4	1.87	-1.32	-1.93	0.01	2.46	-0.53	0.94	-1.94	-0.2	-0.51	1.08	1.26	4.21	7.67
O=C(Nc1ccc(Oc2ccc3[nH]c(NC(=O)c4ccco4)nc3c2)cc1)Nc1cc(C(F)(F)F)ccc1F	19.9	7.54	47.3	-8.65	-5.27	1.23	1.66	0.43	0.25	-2.86	0.22	-1.24	0.27	1.11	7.23	-3.43	-2.59	–	–	30.5
CCn1c(-c2nonc2N)nc2ccc(F)cc21	4.14	4.97	7.63	4.55	8.11	5.06	5.22	4.24	3.56	2.15	1.52	5.5	10.5	1.07	1.29	-1.62	-1.23	5.19	6.9	5.81
COc1cc2ncnc(Nc3ccc(C)c(O)c3)c2cc1OC	56.2	44.9	75.1	12.2	11	5.04	6.96	2.18	3.05	1.63	1.28	1.62	12.6	1.49	0.53	-1.17	2.14	75.4	72	9.08
